The supplement of paper PMC6555819

Tests used:
Assay in all cases: PBM binding z-score (relative to random genomic background probes); higher = stronger binding; sequences stand for … in GC…GCGATTGACAGCGTAGAATGAAGG
[1] = system: FXR:RXRa (NR concentration 270 nM, RXRa partner concentration 90 nM)
Procedure, shortened: (§1)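 Ligand-free nuclear receptor dimers were applied to custom Agilent 4×180K protein-binding microarrays whose double-stranded probes carried direct-repeat seeds, single-nucleotide variants, half-site ablations and random human genomic background sequences in 34-nt variable regions. Incubation lasted 1 h. Binding z-scores were computed against the random background probes from regression-normalized fluorescence.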

[2] = system: LXRa:RXRa (NR concentration 270 nM, RXRa partner concentration 90 nM)
Procedure, shortened: as §1

[3] = system: LXRa homodimer (NR concentration 270 nM)
Procedure, shortened: as §1

[4] = system: LXRb:RXRa (NR concentration 270 nM, RXRa partner concentration 90 nM)
Procedure, shortened: as §1

[5] = system: LXRb homodimer (NR concentration 270 nM)
Procedure, shortened: as §1

[6] = system: PPARa:RXRa (NR concentration 270 nM, RXRa partner concentration 90 nM)
Procedure, shortened: as §1

[7] = system: PPARg:RXRa (NR concentration 180 nM, RXRa partner concentration 90 nM)
Procedure, shortened: as §1

[8] = system: PPARg:RXRa 270nM:90nM, anti-RXR (NR concentration 270 nM, RXRa partner concentration 90 nM)
Procedure, shortened: as §1

[9] = system: PPARg:RXRa 30nM:10nM, anti-RXR (NR concentration 30 nM, RXRa partner concentration 10 nM)
Procedure, shortened: as §1

[10] = system: PPARg:RXRa 90nM:30nM, anti-RXR (NR concentration 90 nM, RXRa partner concentration 30 nM)
Procedure, shortened: as §1

[11] = system: PPARg:RXRa DBDmut IVT, anti-RXR (DBD mutation: RXRa K156A/R161A, NR concentration 270 nM, RXRa partner concentration 90 nM)
Procedure, shortened: as §1

[12] = system: PPARg:RXRa IVT, anti-PPARg (NR concentration 270 nM, RXRa partner concentration 90 nM)
Procedure, shortened: as §1

[13] = system: PPARg DBDmut:RXRa IVT, anti-PPARg (DBD mutation: PPARg1 K132A/R137A, NR concentration 270 nM, RXRa partner concentration 90 nM)
Procedure, shortened: as §1

[14] = system: PPARg DBDmut IVT, anti-PPARg (DBD mutation: PPARg1 K132A/R137A, NR concentration 270 nM)
Procedure, shortened: as §1

[15] = system: PPARg homodimer (NR concentration 180 nM)
Procedure, shortened: as §1

[16] = system: PXR:RXRa (NR concentration 270 nM, RXRa partner concentration 90 nM)
Procedure, shortened: as §1

[17] = system: PXR homodimer (NR concentration 270 nM)
Procedure, shortened: as §1

[18] = system: RARa:RXR (NR concentration 270 nM, RXRa partner concentration 90 nM)
Procedure, shortened: as §1

[19] = system: RARa homodimer (NR concentration 270 nM)
Procedure, shortened: as §1

[20] = system: RARb:RXRa (NR concentration 270 nM, RXRa partner concentration 90 nM)
Procedure, shortened: as §1

Row | Sequence | PBM binding z-score [1] | PBM binding z-score [2] | PBM binding z-score [3] | PBM binding z-score [4] | PBM binding z-score [5] | PBM binding z-score [6] | PBM binding z-score [7] | PBM binding z-score [8] | PBM binding z-score [9] | PBM binding z-score [10] | PBM binding z-score [11] | PBM binding z-score [12] | PBM binding z-score [13] | PBM binding z-score [14] | PBM binding z-score [15] | PBM binding z-score [16] | PBM binding z-score [17] | PBM binding z-score [18] | PBM binding z-score [19] | PBM binding z-score [20]
1 | CGAACTAGGTCATTGACAGGACAGCGAATAGTAA | 4.04 | 2.83 | 0.577 | 1.84 | -0.147 | 4.83 | 7.35 | 6.29 | 3.94 | 5.75 | 7.7 | 7.96 | 1.01 | 0.969 | 1.57 | 1.35 | 0.255 | 2.1 | 0.179 | 3.61
2 | CGTCCAAGGTCAGCAGGACAGTGAAAGCGACGTG | 5.11 | 3 | -0.143 | 2.24 | -0.588 | 4.36 | 2.83 | 3.16 | 0.274 | 2.07 | 2.27 | 2.58 | 0.502 | -0.859 | 1.75 | 2.27 | 0.176 | 2.92 | 0.175 | 5.17
3 | AGAATGAAGTTAAGATCAGGGAAACAGAATACAT | -0.542 | -0.312 | -0.0829 | -0.14 | -0.44 | -0.111 | 0.991 | 0.0665 | 0.0605 | 0.34 | -0.915 | -0.265 | 0.14 | 0.809 | -0.657 | -0.19 | 0.0131 | -0.474 | 0.347 | -0.251
4 | TCTAGCCGGCCAGAGGGTCACTCAAGAGGTACGG | 1.12 | 0.885 | -0.666 | 1.07 | -1.11 | 2.03 | 0.575 | 1.57 | 1.39 | 1.44 | 0.224 | -0.0177 | -0.893 | -1.23 | 0.24 | 1.48 | -0.354 | 2.24 | -0.43 | 2.08
5 | TTACCAAGCTGAAGGTCGTTGATCCCTCTGTAGA | 1.61 | 1.68 | -0.245 | 1.04 | -0.907 | 1.03 | 0.527 | 2.36 | 0.492 | 1.8 | -0.256 | -0.224 | -1.71 | -1.67 | -0.217 | 1 | -0.159 | 0.87 | -1.08 | 0.656
6 | CCTACTGGGCCACGAACGGTCATTGATTCAGTGA | 0.0231 | 1.38 | 0.691 | -0.0702 | -0.838 | 0.858 | 1.47 | 1.36 | -0.262 | 0.515 | 5.64 | 4.88 | -0.4 | -0.69 | 0.254 | -0.201 | -0.435 | 0.0689 | -0.329 | 1.42
7 | CAAACTAGGTCACAGAGATCAAAGTCCGTGCGTA | 4.32 | 3.26 | 0.659 | 2.41 | 0.38 | 5.25 | 8.83 | 7.25 | 5.12 | 7.3 | 8.62 | 9.06 | 1.86 | 1 | 2.16 | 2.28 | 0.448 | 2.78 | 0.89 | 4.03
8 | GCAGATAGGTGAAACGCAGGTAACTCAGGGTGGC | -0.146 | 0.0468 | -0.529 | -0.0922 | -1.28 | 1.27 | 0.838 | 0.277 | -0.496 | 0.174 | 3.27 | 1.58 | 0.0261 | -0.672 | -0.419 | -0.335 | -0.798 | 0.347 | -0.582 | 0.748
9 | AGAACCAGGGCAATGAGTTGATAGCACGGGTGGC | -0.133 | -0.319 | -0.429 | -0.657 | -0.564 | 0.717 | 1.19 | 0.451 | -0.539 | 0.047 | 2.95 | 2.68 | 0.333 | -0.225 | -0.0189 | 0.171 | 0.97 | -0.324 | -0.0861 | 0.985
10 | CGAACTAGGTCTTCCAGGACAGTGAATACATTGA | 0.011 | -0.496 | 0.128 | -0.568 | -0.706 | 0.796 | 0.846 | 0.622 | -0.0415 | 0.143 | 4.68 | 3.48 | 0.439 | 0.129 | -0.375 | -0.421 | -0.138 | -0.242 | -0.331 | 0.384
11 | GATACAGGGTCAGCTAGAGGCCAGAATATGGAAA | 4.72 | 2.63 | -0.176 | 2.61 | -0.466 | 4.48 | 3.78 | 3.14 | 1.04 | 2.25 | 0.991 | 2.56 | -0.253 | -0.217 | 2.63 | 3.24 | 0.115 | 4.04 | 0.657 | 4.02
12 | GCGACTTGGGCAAAGCAGGTTACCATAAGGTTGG | -0.371 | -0.57 | -0.467 | -0.537 | -1.29 | 0.243 | 0.451 | -0.351 | -0.654 | -0.41 | -0.00446 | -0.245 | -0.728 | -1.56 | -0.641 | -0.189 | -0.923 | 0.287 | -1.35 | -0.0319
13 | AGAACGAGGGTACGCTGAGTTGATAGCAGAGTAG | -0.315 | -0.553 | -0.621 | -0.739 | -0.968 | -0.00229 | 0.661 | -0.197 | -0.127 | -0.289 | 1.48 | 0.725 | 0.215 | 0.0529 | -0.458 | 0.223 | 0.15 | -0.0408 | -0.807 | 0.364
14 | CTCGACAGGTCGGTTGAGGTGAGTATACGGATAA | 1.43 | -0.211 | -0.296 | -0.278 | -0.791 | 0.423 | 0.166 | -0.237 | -0.356 | -0.324 | -0.656 | 0.236 | -0.149 | -0.718 | -0.0437 | 0.653 | -0.282 | 0.493 | -0.539 | 0.905
